Among the data in PubChem BioAssay (NCATS) are activation and Potency values, retold here.

“And” between values parts separate entries of the source, which are not always exact repeats. Identical values can stand only once. Results filed as inconclusive are left out. Some structures have more than one record in an assay (separate samples or runs), and their calls can disagree. Unmarked numbers belong to inactive results. The source made the active and inactive calls. Calls come from the whole dose curve; as a rule, active = well fitted activation curve with a large enough effect; inconclusive = small, poorly fitted or top-dose-only effect; inactive = no such curve, though single readings can be large or run the other way.
Potency is the fitted concentration of half-maximal effect.

The experiment deals with Cellular tumor antigen p53 (Homo sapiens) (UniProt P04637). Description: Primary qHTS for small molecule compounds that upregulate eGFP-tagged delta133p53alpha (in N-terminal) cells. (AID 2060322).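 For activation: cells pre-induced with doxycycline then dosed without doxycycline; series mostly up to about 56 µM; 0% = DMSO vehicle and 100% = reference activator.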 Note: nearly all actives have a fitted effect of over 75% in size. The settings on record: NCI-H358 eGFP-delta133p53alpha fluorescence, 24 h; activation: stronger effect = higher value. From the text: Assay Development and Screening Technology
Sequence of Cellular tumor antigen p53 (Homo sapiens) (P04637 whole entry, looked up): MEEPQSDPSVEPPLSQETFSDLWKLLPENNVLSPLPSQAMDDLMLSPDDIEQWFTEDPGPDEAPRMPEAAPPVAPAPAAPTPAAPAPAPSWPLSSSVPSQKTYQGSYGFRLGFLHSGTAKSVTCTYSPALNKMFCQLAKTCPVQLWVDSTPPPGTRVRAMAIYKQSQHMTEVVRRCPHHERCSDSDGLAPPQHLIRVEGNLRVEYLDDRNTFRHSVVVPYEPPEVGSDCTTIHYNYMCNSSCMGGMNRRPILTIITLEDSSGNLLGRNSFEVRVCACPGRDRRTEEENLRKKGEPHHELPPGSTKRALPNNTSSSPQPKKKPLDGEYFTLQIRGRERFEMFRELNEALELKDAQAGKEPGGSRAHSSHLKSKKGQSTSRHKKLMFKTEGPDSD
National Center for Advancing Translational Sciences (NCATS),
National Institute of Health (NIH), Rockville, Maryland
Cellular senescence (CS) is one of the hallmarks of aging and age-related diseases. Senescent cells are characterized by an irreversible growth arrest, an increase in senescence-associated beta-galactosidase (SA-beta-gal) activity and p16INK4a expression, an activation of the DNA damage response pathways, and the emergence of a senescence-associated secretory phenotype (SASP).
Delta133p53alpha, a human/primate-specific p53 protein isoform, delays or inhibits the induction of CS and SASP in various types of human cells, including progeria-derived fibroblasts, primary normal astrocytes, and CD8+ T lymphocytes. Induction of delta133p53alpha with small molecule compounds may provide therapeutic opportunities for inhibition of senescence/SASP-associated pathologies in progeria syndromes, astrocyte-mediated neuroprotection in neurodegenerative diseases, and possibly prevention and treatment of a wider range of senescence- and aging-associated diseases.
Here we report the development and validation of a cell-based quantitative high throughput screening (qHTS) assay in 1,536-well format. This qHTS assay uses the NCI-H358 cell line with doxycycline-inducible expression of enhanced green fluorescent protein (eGFP)-tagged delta133p53alpha, which allows efficient and highly quantitative measurement of the protein levels.
PROTOCOL TABLE (as described by Inglese J, Shamu CE and Guy RK. 2007)
SEQUENCE No. (e.g., 1, 2, 3, etc.); […] (e.g., Cells, Incubation, Reagent, etc.); VALUE; DESCRIPTION.
1; Cells; 4uL; 800 doxycycline treated cells / well in doxycycline-free media, 1536-well black, clear-bottom low base Aurora microplates.
2; Compounds; 23 nL; Kalypsis pin tool (Wako) equipped with 1536-well pin heads, 5-azacytidine positive control.
3; Incubation; 24 hr; 37C, 5% CO2; 95% relative humidity.
4; Aspiration; 1x; BioTek EL406 washer dispenser (Agilent).
5; Fixing; 3.5% paraformaldehyde, BioTek EL406 washer dispenser (Agilent).
6; Washing; 1x PBS; BioTek EL406 washer dispenser (Agilent).
7; Nuclei staining; 1:1000 dilution of Hoechst 33342 (Thermofisher), BioTek EL406 washer dispenser (Agilent).
8; Incubation; 20 min; in the dark at room temperature.
9; Washing; 2x, 1x PBS (ThermoFisher), BioTek EL406 washer dispenser (Agilent).
10; Reagent; 10 uL; 1x PBS per well, sealed with clear adhesive tape.
NOTES (numbers refer to sequence numbers above).
1. NCI-H358 cells expressing eGFP-tagged delta133p53alpha were grown in T75 culture flasks and treated with doxycycline for 24h, at 10 ng/ml for eGFP-D133p53a cells (N-terminal cell) and 100 ng/ml for D133p53a-eGFP cells (C-terminal cells). Cells were trypsinized, counted using a Counted 3 Automated Cell Counter (Thermo Fisher), and diluted to a concentration of 200,000 cells/ml. A Multidrop Combi Reagent Dispenser (ThermoFisher) was used to dispense 800 cells/well in […] of doxycycline-free media, into 1536-well black/clear bottom low base plates (AuroraMicroplates).
2. After plating cells, 23 nl of compound library, DMSO vehicle control or positive control (5-azacytidine) were transferred by Pin Tool (Wako). The plate map layout was the same for each plate: (column 1) non-doxycycline treated cells + DMSO vehicle control; (column 2) doxycycline treated cells + DMSO vehicle control baseline; (column 3) doxycycline treated cells + positive control 57.5 uM final concentration 5-azacytidine; (column 4) doxycycline treated cells + serial dilution of 5-azacytidine, 16-point 1:2 titration spanning 1.8 nM to […] final concentration; (columns 5-48) doxycycline treated cells + titration of library compounds.
3. Cells were incubated at 37 °C, 5 % CO2, 95% RH with breathable metal lid for 24h.
4-10. […] After two washes, 10 ul of 1X PBS (Thermo Fisher) was dispensed to each well. Clear adhesive plate seals (VWR) were applied and plates stored at 4 °C.
11. […]
`CNC[C@H](O)c1ccc(O)c(O)c1`: the activation is 2.51% and 2.46% and 10.6%. Same read-out and setting: then `C=C1C(=O)OC2CC(C)=C(C(C)CCCO[C@@H]3O[C@H](CO)[C@@H](O)[C@H](O)[C@H]3O)C(O)C12` (stereo not given in full), with -18.3%. Consider `COC1C(CO)OC(n2cnc3c(=O)[nH]cnc32)C1O` (stereo not given), for which the activation was -12.2%. The same measure, in the same setting: then `Cc1cc(Nc2cc(N3CCN(C)CC3)nc(Sc3ccc(NC(=O)C4CC4)cc3)n2)n[nH]1`, with 60.2%.

For `C=CC[C@@H]1C=C(C)C[C@H](C)C[C@H](OC)[C@H]2O[C@@](O)(C(=O)C(=O)N3CCCC[C@H]3C(=O)O[C@H](C(C)=C[C@@H]3CC[C@H](O)[C@H](OC)C3)[C@@H](C)[C@@H](O)CC1=O)[C@@H](C)C[C@@H]2OC`, the activation was 23.1%. Consider `CCC(=O)c1ccc(O)cc1`, for which the activation was -10%. On the same count and under the same terms, under `CCCNCCc1ccc(NS(=O)(=O)c2ccc(OC(F)(F)F)cc2)cc1` stands 6.68%; under `Nc1ccc(-n2nc(C(F)(F)F)cc2C(F)(F)F)cc1`, 0.893%; under `COc1ccccc1[C@H](c1cccc2ccccc12)[C@@](C)(C#N)C(=O)N1CCC(c2cccc(C(F)(F)F)c2)CC1`, 0.109%. `C=C1CC[C@@H]2[C@](C)(CO)[C@H](O)CC[C@@]2(C)[C@@H]1CC(=O)C1=CCOC1=O`: the activation is 9.16%. Regarding `COC(=O)C1=CO[C@@H](O[C@@H]2O[C@H](CO)[C@@H](O)[C@H](O)[C@H]2O)[C@@H]2C(C)CC(=O)[C@]12O` (stereo not given in full), the activation was 1.79%.

In the case of `CNc1nc(Cc2ccccc2)nc2c1CCNC[C@@H]2C`, the activation was 19%. The same measure, in the same setting: under `Cc1cc(-n2nc3ccc(Cl)cc3n2)c(O)c(C(C)(C)C)c1` stands 19.8%. On the same count and under the same terms, under `O=C(Nc1ccccc1Br)NC1CCN(c2ccc(C(F)(F)F)cn2)C1` (stereo not given) stands 0.477%. On the same count and under the same terms, under `NC1CCN(c2nc3c(cc2F)c(=O)c(C(=O)O)cn3-c2ccc(F)cc2F)C1` (stereo not given) stands 11.9%; under `CN(CCCNC(=O)c1ccc2nc3c(c(Cl)c2c1)CCCC3)Cc1ccccc1`, 20.5%. For `OCC1NCC(O)C(O)C1O` (stereo not given), the activation is -36.6%. Same read-out and setting: then `CC(C)(O)c1ccc2c(c1)C(=O)CC1[C@](C)(CO)CCC[C@]21C` (stereo not given in full), with 26.8%. As to `COC(=O)C(CC1(OC(=O)C(C)C)c2ccccc2N2C(=O)C(C)(C)N(O)C21)n1cnc2ccccc2c1=O` (stereo not given), the activation was 3.05%. For `CC(C)(OC1OC(CO)C(O)C(O)C1O)C1CCC(O)(CO)C2CC(O)C(C)(O)C2C1` (stereo not given), the activation was -19.6%. In the case of `CC1(C)CC[C@]2(C(=O)O[C@@H]3O[C@H](CO)[C@@H](O)[C@H](O)[C@H]3O)CC[C@]3(C)C(=CCC4[C@@]5(C)C[C@H](O)[C@H](O[C@@H]6O[C@H](C(=O)O)[C@@H](O)[C@H](O)[C@H]6O)[C@@](C)(CO)C5CC[C@]43C)C2C1` (stereo not given in full), the activation was -11.6%. On the same count and under the same terms, then `COCCOCC(OC)OC`, with -6.69%; and `Cc1nc2n(c(=O)c1CCN1CCC(C(=O)c3ccc(F)cc3)CC1)CCS2`, with 23.2%; and `Nc1ccc(-c2ccc3ncc4ccc(=O)n(-c5cccc(C(F)(F)F)c5)c4c3c2)cn1`, with 6.6%.

Consider `O=C1N(c2ccccc2)c2ccccc2C1(Cc1ccncc1)Cc1ccncc1`, for which the activation is 10.9% and -8.78% and -29%.

On to `CC1CCC2(C(=O)OC3OC(CO)C(O)C(O)C3O)CCC3(C)C(=CCC4C5(C)CC(O)C(O)C(C)(C(=O)O)C5CCC43C)C2C1(C)O` (stereo not given), for which the activation is -18.3%.

As to `CNC(=O)c1c(I)c(NC(C)=O)c(I)c(C(=O)O)c1I`, the activation was -8.47%. Turning to `Cc1coc2c1C(=O)C(=O)c1c-2ccc2c1CCCC2(C)C`, the activation is 36.5% and the Potency was 8.49 µM (active). With `C=CC(C)(O)CC/C=C(\C)C(=O)O[C@@H]1[C@@H](O)[C@H](OC(C)(C=C)CC/C=C(\C)C(=O)O[C@@H]2O[C@H](CO)[C@@H](O)[C@H](O)[C@H]2O)O[C@H](CO)[C@H]1OC(=O)/C(C)=C/CCC(C)(O)C=C` (stereo not given in full), the activation was -19.8%. In the case of `COc1ccc([C@@H]2Sc3ccccc3N(CCN(C)C)C(=O)[C@@H]2OC(C)=O)cc1`, the activation is 17.5% and -3.98%. As to `C=CCc1ccc(O)c(OC)c1`, the activation was 15.1%. For the molecule `C=C1C(=O)O[C@@H]2C3=C(C)CCC[C@]3(C)CC[C@@]12O`, the Potency was 16.9 µM (active). In the case of `C=C1CCC2C(C)(C(=O)O)CCCC2(C)C1CC/C(C)=C\CO` (stereo not given), the activation is 15.2%.

On to `O=P(O)(O)C(Cl)(Cl)P(=O)(O)O`, for which the activation was -11.2%. On the same count and under the same terms, then `O=C(/C=C\n1cnc(-c2cc(C(F)(F)F)cc(C(F)(F)F)c2)n1)NNc1cnccn1`, with 24.8%; and `CC1(C)CC[C@]2(C(=O)O[C@@H]3O[C@H](CO)[C@@H](O)[C@H](O)[C@H]3O)CC[C@]3(C)C(=CCC4[C@@]5(C)CC[C@H](O[C@@H]6O[C@H](C(=O)O)[C@@H](O[C@@H]7O[C@H](CO)[C@@H](O)[C@H](O)[C@H]7O)[C@H](O)[C@H]6O[C@@H]6O[C@H](CO)[C@@H](O)[C@H](O)[C@H]6O)C(C)(C)C5CC[C@]43C)C2C1` (stereo not given in full), with -29.8%; and `Cc1occc(=O)c1O[C@@H]1O[C@H](CO[C@@H]2OC[C@](O)(CO)[C@H]2O)[C@@H](O)[C@H](O)[C@H]1O`, with 0%. Still for that read-out and setting: under `CC[C@H]1OC(=O)C[C@@H](O)[C@H](C)[C@@H](O[C@@H]2O[C@H](C)[C@@H](O)[C@H](N(C)C)[C@H]2O)[C@@H](CCN2C[C@H](C)C[C@H](C)C2)C[C@@H](C)C(=O)/C=C/C(C)=C/[C@@H]1CO[C@@H]1O[C@H](C)[C@@H](O)[C@@H](OC)[C@H]1OC` stands -8.59%; under `C[C@@H]1CCC/C=C/[C@H]2CC(=O)C[C@@H]2[C@@H](O)/C=C/C(=O)O1`, 9.82%.
